In the library only some 0.55% were active in any assay of this set; here they are far more common.
EPAC1 ag: agonists of human EPAC1; O95398; EPAC1 agonist qHTS, biochemical assay; response scale: 100% = response to 6.5 mM cAMP; Potency, µM (titrated, usually from 154 µM), without a hit: at the highest dose activation, usual class: activators; hit rate 0.073% among 360,000; AID 720707; also: nearly all actives have a fitted effect of over 60% in size
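Read-out is the fluorescence drop as BODIPY-GDP leaves Rap1B (480 nm excitation, 540 nm emission), recorded every 5 minutes over 30 minutes. Reactions held 100 nM EPAC1, 250 nM Rap1B–BODIPY-GDP and 50 uM GDP, with 6.5 mM cAMP setting full activation.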
EPAC2 ag: activates human EPAC2 exchange factor; EPAC2 activation, biochemical qHTS; response scale: 100% = 6.5 mM cAMP response; AID 720711; Q8WZA2; hit rate 0.079% among 360,000; Potency, µM (top dose mostly 154 µM), for the others: top-dose activation, actives largely listed as activators; also: nearly all actives have a fitted effect of over 50% in size
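EPAC2 (100 nM) mixed with Rap1B loaded with BODIPY-GDP (250 nM) plus 50 uM unlabeled GDP; compounds pinned in, 5 min RT, then read every 5 min for 30 min (ex 480, em 540 nm). Normalized to cAMP control.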
EPAC1 antag: EPAC1 (human) antagonism. O95398. EPAC1 GEF assay, Rap1b-BODIPY-GDP exchange fluorescence. Potency, µM (series often up to 115 µM), without a hit: at the top dose activity change, negative = inhibition, most hits filed as inhibitors. hit rate 0.14% among 360,000;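 also: plate controls were vehicle for no effect and positive control for full effect; nearly all actives have a fitted effect of over 50% in size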
EPAC2 antag: antagonists of human EPAC2; Q8WZA2; EPAC2 GEF exchange of Rap1B-BODIPY-GDP, fluorescence; Potency, µM (top dose mostly 114 µM), without a hit: top-dose activity, negative = inhibition, actives largely listed as inhibitors; hit rate 0.18% among 360,000; also: % is scaled to controls: 0 for no effect and ±100 for the full control effect; nearly all actives have a fitted effect of over 45% in size
HEK293 tox: cytotoxicity in counter-screen for GLP-1R inverse agonists. HEK293 cAMP-luciferase reporter cells, luminescence, 24 h. Potency, µM (highest dose often 38.3 µM), for the others: at the top dose activity change, negative = inhibition, actives largely listed as inhibitors. hit rate 0.13% among 410,000;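 also: loss of luciferase light is scored as toxicity; % is scaled to controls: 0 for no effect and ±100 for the full control effect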
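Compound-treated cells are incubated 24 hr at 37 deg C under 5% CO2 after a 12 hour attachment period, then luciferase detection reagent is added and luminescence is measured following 12 min at room temperature; lowered signal indicates toxicity.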
USP1 inh: inhibitors of human USP1/UAF1 deubiquitinase; Potency, µM (doses to about 57.1 µM), without a hit: at the top dose activity change, negative = inhibition, hits mostly inhibitors; O94782; recombinant USP1/UAF1, Ub-Rhodamine cleavage fluorescence; hit rate 0.23% among 390,000; also: % is scaled to controls: 0 for no effect and ±100 for the full control effect; nearly all actives have a fitted effect of over 60% in size
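1 nM enzyme complex + cpd, 15 min RT; start with Ub-Rho 150nM final; kinetic fluorescence ex 480/em 540, 6 reads q60 s. Buffer 50mM HEPES pH 7.8, 0.5mM EDTA, 0.1 mg/ml BSA, 1mM TCEP, 0.01% Tween-20.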
Starred values were filed as active, the others as inactive; [ ] = another dose, or the depositor's remark. Calls follow the shape of the dose curve; as a rule, active = well fitted curve in the direction sought with a large enough effect; inconclusive = small, poorly fitted or top-dose-only effect, or another doubt; inactive = no such curve, though single readings can be large; an effect the other way counts as inactive or inconclusive. Potency is read from the fitted curve at half-maximal effect.

COc1cc2c3nnc(-c4ccc(F)cc4)c-3cn(Cc3cccc(C)c3)c2cc1OC was read as EPAC1 ag 0%, EPAC2 ag inconclusive, EPAC1 antag -5%, EPAC2 antag -3%, HEK293 tox 27% and USP1 inh 32µM*.
For CCOc1ccc2nc(NC3=NC(C)(C)C=C(C)N3)nc(C)c2c1 the results were EPAC1 ag 2%, EPAC2 ag -2%, EPAC1 antag 5%, EPAC2 antag 6%, HEK293 tox inconclusive and USP1 inh -15%.
For CNC(=S)N/N=C/c1c2ccccc2c(Cl)c2ccccc12 the results were EPAC1 ag 0%, EPAC2 ag inconclusive, EPAC1 antag -4%, EPAC2 antag 3%, HEK293 tox 3.5µM* and USP1 inh inconclusive.
CC(=O)c1ccc(NC(=O)COC(=O)c2ccccc2N=Nc2ccc(N(C)C)cc2)cc1 was read as EPAC1 ag -6%, EPAC2 ag 2%, EPAC1 antag -8%, EPAC2 antag -9%, HEK293 tox 10µM* and USP1 inh -12%.
Screening COc1cc(/C=N/NC(N)=S)ccc1OCc1ccc(C)cc1 returned EPAC1 ag 3%, EPAC2 ag 0%, EPAC1 antag 1%, EPAC2 antag inconclusive, HEK293 tox 13µM* and USP1 inh -20%.
`Cc1cc(C)nc(-n2nc(C)c(Br)c2Nc2ccc(Br)cc2)n1` gave EPAC1 ag 7%, EPAC2 ag 10%, EPAC1 antag 0%, EPAC2 antag -2%, HEK293 tox 5.6µM* and USP1 inh -4%.
For CCOc1ccccc1NC(=O)Cn1cnc2onc(-c3ccc(F)cc3)c2c1=O the results were HEK293 tox 4% and USP1 inh -30%.
`Cc1ccc(C(C[N+](=O)[O-])c2c(-c3ccccc3O)[nH][nH]c2=O)cc1` (centres undefined) gave EPAC1 ag -17%, EPAC2 ag -3%, EPAC1 antag -17%, EPAC2 antag 11µM*, HEK293 tox -2% and USP1 inh inconclusive.
Screening O=C(CSc1nnc(-c2cccs2)n1Cc1ccco1)Nc1ccc2c(c1)OCO2 returned EPAC1 ag -8%, EPAC2 ag 7.9µM*, EPAC1 antag -6%, EPAC2 antag 6%, HEK293 tox -9% and USP1 inh -14%.
Screening O=C(O)c1ccccc1-c1c2cc(I)c(=O)c(I)c-2oc2c(I)c(O)c(I)cc12 returned EPAC1 ag 28µM*, EPAC2 ag 100µM*, EPAC1 antag 129%, EPAC2 antag 169%, HEK293 tox inconclusive and USP1 inh 22µM*.
`Fc1ccc(-[n+]2nc(Nc3ccccc3)sc2-c2c3ccccc3cc3ccccc23)cc1` gave EPAC1 ag -18%, EPAC2 ag 11%, EPAC1 antag -26%, EPAC2 antag -6%, HEK293 tox inconclusive and USP1 inh inconclusive.
For CCN(CC)c1ccc2c(c1)oc(=O)c1c(Cl)cc(=O)oc12 the results were EPAC1 ag -27%, EPAC2 ag 89µM*, EPAC1 antag 20%, EPAC2 antag 46%, HEK293 tox 92% and USP1 inh 250%.
`CC(C)O/C(=N/S(=O)(=O)c1ccc(Cl)cc1)c1ccccc1` gave EPAC1 ag 2%, EPAC2 ag 14%, EPAC1 antag 5%, EPAC2 antag 50µM*, HEK293 tox 2% and USP1 inh -24%.
Screening CCOC(=O)c1c(C)sc(-c2c(-c3cc(C)ccc3C)[nH]c3c2c(=O)[nH]c(=O)n3C)c1O returned HEK293 tox -4% and USP1 inh 25µM*.
COc1ccc(N(Cc2ccccc2)C(=O)c2nc(S(C)(=O)=O)ncc2Cl)cc1 was read as HEK293 tox inconclusive and USP1 inh 2%.
CCOCCCNCc1ccc(OC)cc1 was read as EPAC1 ag 10%, EPAC2 ag 13%, EPAC1 antag -2%, EPAC2 antag -1%, HEK293 tox -23% and USP1 inh -10%.
For CCN(CC)c1ccc(NC(=O)C2COc3ccc(OC)cc3C2)c(C)c1 (centres undefined) the results were HEK293 tox inconclusive and USP1 inh -11%.
For COc1ccc(/C=C2\SC(=S)N(CCC(=O)NCCCN3CCOCC3)C2=O)cc1 the results were EPAC1 ag -3%, EPAC2 ag 9%, EPAC1 antag 3%, EPAC2 antag -11%, HEK293 tox inconclusive and USP1 inh -10%.
`CCOc1cc(/C=C2\CCC/C(=C\c3cc(Cl)c(O)c(OCC)c3)C2=O)cc(Cl)c1O` gave EPAC1 ag -2%, EPAC2 ag -6%, EPAC1 antag -8%, EPAC2 antag 8%, HEK293 tox 11µM* and USP1 inh -18%.
COc1cc(/C=C2/SC(=S)NC2=O)ccc1OS(=O)(=O)c1ccc(C)cc1 was read as EPAC1 ag 10%, EPAC2 ag 4%, EPAC1 antag 45µM*, EPAC2 antag 40µM*, HEK293 tox inconclusive and USP1 inh inconclusive.
C=CCNC(=S)N/N=C/c1ccc(C)cc1C was read as EPAC1 ag 7%, EPAC2 ag 5%, EPAC1 antag -4%, EPAC2 antag -9%, HEK293 tox inconclusive and USP1 inh -24%.
Screening CCOC(=O)Cc1ccc(NC(=O)Nc2nnc(N3CCCCC3C)s2)cc1 (centres undefined) returned HEK293 tox -13% and USP1 inh -19%.
`CS(=O)(=O)c1ccc2nc(NC(=O)C3CCCO3)sc2c1` (centres undefined) gave EPAC1 ag 5%, EPAC2 ag -3%, EPAC1 antag 3%, EPAC2 antag 4%, HEK293 tox 5%[7.66 µM] and USP1 inh -5%.
For CCCCCCc1cc2cc(-c3nnc(-c4cc(OC)c(OC)c(OC)c4)o3)c(=O)oc2cc1O the results were EPAC1 ag 8%, EPAC2 ag inconclusive, EPAC1 antag 5%, EPAC2 antag 58%, HEK293 tox 228% and USP1 inh 66%.
O=[N+]([O-])c1ccc(O)c(-c2ccnc3cc(-c4ccccc4)nn23)c1 was read as HEK293 tox -27% and USP1 inh -7%.
Screening Oc1ccc(NCc2cccc(OCc3ccccc3)c2)cc1 returned EPAC1 ag -13%, EPAC2 ag 7%, EPAC1 antag 32µM*, EPAC2 antag inconclusive, HEK293 tox 13% and USP1 inh inconclusive.
CC(=O)Nc1ccc(C(=O)Nc2ccc3c(c2)N(C2CCCC2)C(=O)c2ccccc2S3)cc1 was read as HEK293 tox -9% and USP1 inh -7%.
COc1ccc(OC)c(CCNC(=O)c2csc3c2CCCCC3)c1 was read as HEK293 tox 5% and USP1 inh -11%.
For N#Cc1cc(Sc2ccccn2)c(Sc2ccccn2)cc1C#N the results were EPAC1 ag 7%, EPAC2 ag -4%, EPAC1 antag -11%, EPAC2 antag -2%, HEK293 tox 8% and USP1 inh -8%.
